Laboratory results as given in PubChem BioAssay (NCATS).
Results filed as inconclusive are left out. Where a call stands in place of a potency, no number is given. Unmarked numbers belong to inactive results. Calls of active or inactive are those of the source. Calls follow the shape of the dose curve; as a rule, active = well fitted curve in the direction sought with a large enough effect; inconclusive = small, poorly fitted or top-dose-only effect, or another doubt; inactive = no such curve, though single readings can be large; an effect the other way counts as inactive or inconclusive.

Legend:
[1] = P-glycoprotein substrates identified in KB-8-5-11 adenocarcinoma cell line, qHTS therapeutic library screen (AID 1346987); also: nearly all actives have a fitted effect of over 65% in size; as to activity change, negative = cytotoxicity: series mostly up to about 44 µM
Procedure, shortened: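 Human cervical adenocarcinoma KB-8-5-11 cells, selected in colchicine to over-express P-gp and assayed without it, were exposed for 72 h to titrated compounds. An ATP-based luminescent viability signal gave AC50.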

[2] = test system: Zika virus NS2B-NS3 protease (unlinked complex); assay: Primary screen GU Rhodamine qHTS for Zika virus inhibitors: Unlinked NS2B-NS3 protease assay (AID 1347159); also: nearly all actives have a fitted effect of over 60% in size; also: potency is read from the fitted curve at half-maximal effect
Procedure, shortened: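 Buffer 10 mM Tris-HCl pH 8.0, 0.01% Tween 20. Unlinked protease 25 nM; compound preincubation 15 min, RT, protected from light. Substrate Rhod110, 1.5 microM; ~15% conversion in 15 min.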

[3] = test system: Zika virus NS2B-NS3 protease (linked construct); assay: Primary screen NINDS Rhodamine qHTS for Zika virus inhibitors (AID 1347160); also: nearly all actives have a fitted effect of over 55% in size
Procedure, shortened: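 Aprotinin served as in-plate control. Conditions: 25 nM linked NS2B-NS3, pH 8.0 Tris buffer, titrated compounds, 15 min preincubation and 15 min reaction with 1.5 microM Rhod110 substrate at room temperature.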

[4] = Confirmatory screen NINDS Rhodamine qHTS for Zika virus inhibitors (AID 1347161); also: nearly all actives have a fitted effect of over 60% in size; also: potency is read from the fitted curve at half-maximal effect
Procedure, shortened: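 Percent inhibition, normalized to uninhibited and enzyme-free controls, is fitted to a 4-parameter Hill equation. Fluorescence change comes from a 15-min cleavage of 1.5 microM bis-peptide Rhodamine110 substrate by 25 nM linked NS2B-NS3 at room temperature.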

With CN1CCN(C(=O)c2cc3cc(Cl)ccc3[nH]2)CC1 the Potency [1] was “inactive”, the Potency [2] was “inactive” and the Potency [3] was “inactive”.
In the case of Cc1ccc(Cl)cc1N(CC(=O)Nc1c(F)cccc1F)S(C)(=O)=O, the Potency [1] was “inactive”, the Potency [2] was “inactive” and the Potency [3] was “inactive”.
For C=C(CCO)C(=O)OCC1OCC(OC(=O)C(=C)CCO[C@@H]2O[C@H](COC(=O)C(=C)CCO[C@@H]3O[C@H](CO)[C@@H](O)[C@H](O)[C@H]3O)[C@@H](O)[C@H](O)[C@H]2O)C(O)C1O (some centres undefined), the Potency [1] was “inactive”, the Potency [2] was “inactive” and the Potency [3] was “inactive”.
For COCC1OC(n2cnc3c(=O)[nH]cnc32)C(O)C1O (centres undefined), the Potency [1] was “inactive”, the Potency [2] was “inactive” and the Potency [3] was “inactive”.
In the case of COc1cc(CO)ccc1O[C@@H]1O[C@H](CO)[C@@H](O)[C@H](O)[C@H]1O, the Potency [1] was “inactive”, the Potency [2] was “inactive” and the Potency [3] was “inactive”.
For O=C(O)c1cccc(C(=O)CCC2OC(n3cnc4c(=O)[nH]cnc43)C(O)C2O)c1 (centres undefined), the Potency [1] was “inactive”, the Potency [2] was “inactive” and the Potency [3] was “inactive”.
For C=C1CC[C@@]2(OC1)O[C@H]1CC3[C@@H]4CC=C5C[C@H](O[C@H]6OC[C@@H](O)C(O)[C@@H]6O[C@@H]6O[C@@H](C)[C@H](O)[C@@H](O[C@@H]7O[C@H](CO)[C@@H](O)[C@H](O)[C@H]7O)[C@H]6O)C[C@@H](O)[C@]5(C)C4CC[C@]3(C)[C@H]1[C@@H]2C (some centres undefined), the activity change, negative = cytotoxicity [1] was 2.38% [at 9.29 µM], the Potency [2] was “inactive” and the Potency [3] was “inactive”.
In the case of CC(C)[C@](O)(c1ccc2cc(OC(F)F)c(OC(F)F)cc2c1)c1cn[nH]n1, the Potency [1] was “inactive”, the Potency [2] was “inactive” and the Potency [3] was “inactive”.
In the case of CCCCOc1nc(N)c2c(n1)N(Cc1cccc(CN3CCCC3)c1)CC(=O)N2, the Potency [1] was “inactive”, the Potency [2] was “inactive” and the Potency [3] was “inactive”.
With C=C(C(=O)O)C1CC(O)C2(C)CCCC(C)(O)C2C1 (centres undefined) the Potency [1] was “inactive”, the Potency [2] was “inactive” and the Potency [3] was “inactive”.
With CC1=C2C(=O)C=C(CO[C@@H]3O[C@H](CO)[C@@H](O)[C@H](O)[C@H]3O)[C@@H]2[C@H]2OC(=O)[C@H](C)[C@@H]2[C@@H](O)C1 the Potency [1] was “inactive”, the Potency [2] was “inactive” and the Potency [3] was “inactive”.
For COc1c(C)c(OCC=C(C)C)cc2c1CNC2=O, the Potency [1] was “inactive”, the Potency [2] was “inactive” and the Potency [3] was “inactive”.
In the case of Nc1ccc(-n2nc(C(F)(F)F)cc2C(F)(F)F)cc1, the Potency [1] was “inactive”, the Potency [2] was “inactive” and the Potency [3] was “inactive”.
In the case of O=C(CC1CC(c2ccc(F)cc2F)=NO1)N1CCOCC1 (centres undefined), the Potency [1] was “inactive”, the Potency [2] was “inactive” and the Potency [3] was “inactive”.
In the case of CC[C@@H]1C(=O)O[C@]23C=C[C@@H]4C(C(=O)OC)=CO[C@H](O[C@@H]12)[C@@H]43, the Potency [1] was “inactive” and the Potency [3] was “inactive”.
In the case of O=C(O)c1ccnc2cc(-c3nc4ccccc4n3CCN3CCCCC3)sc12, the Potency [1] was “inactive”, the Potency [2] was “inactive” and the Potency [3] was “inactive”.
With Cc1ccccc1-n1nc(-c2c(-c3ccc(F)cc3)nn3c2NC[C@@H](CO)C3)ccc1=O the Potency [1] was “inactive”, the Potency [2] was “inactive” and the Potency [4] was “inactive”.
For CC(C)=CCC[C@](C)(O[C@@H]1O[C@H](CO)[C@@H](O)[C@H](O)[C@H]1O)[C@H]1CC[C@]2(C)[C@@H]1[C@H](O)CC1[C@@]3(C)CC[C@H](O)C(C)(C)C3[C@@H](O[C@@H]3O[C@H](CO)[C@@H](O)[C@H](O)[C@H]3O[C@@H]3O[C@@H](C)[C@H](O)[C@@H](O)[C@H]3O)C[C@]12C (some centres undefined), the outcome [1] was “inactive [at 9.29 µM]”, the Potency [2] was “inactive” and the Potency [3] was “inactive”.
With COc1c2ccoc2nc2c(OC)c(O[C@@H]3O[C@@H](C)[C@H](O)[C@@H](O[C@@H]4O[C@H](CO)[C@@H](O)[C@H](O)[C@H]4O)[C@H]3OC(C)=O)ccc12 the Potency [1] was “inactive”, the Potency [2] was “inactive” and the Potency [3] was “inactive”.
With CCC(C)/C=C(C)/C=C/C1=CC2=CC(=O)C(C)(O)C(OC(C)=O)C2CO1 (centres undefined) the Potency [1] was “inactive”, the Potency [2] was 14.1 µM (active) and the Potency [3] was “inactive”. For the same compound, the Potency [4] was 34.3 µM (active).
For CC(C(=O)Nc1cc(C#N)ccc1CCCC(=O)O)c1ccc(F)c2ccccc12 (centres undefined), the Potency [1] was “inactive” and the Potency [3] was “inactive”.
With CN[C@H](CNC(=O)N1CCC[C@@H]([C@@H](OCCNC(=O)OC)c2cccc(Cl)c2)C1)C[C@H]1CCCOC1 the Potency [1] was “inactive”, the Potency [2] was “inactive” and the Potency [3] was “inactive”.
In the case of O=C(O)Cn1nnc(-c2ccc(CN(CCCCOc3ccc(CN4CCCC4)cc3)CCc3ccccc3)cc2)n1, the Potency [1] was “inactive” and the Potency [3] was “inactive”.
In the case of CC(=O)OC1C(O)/C(C)=C\C2C(OC(=O)c3ccccc3)C(C)CC2(OC(C)=O)C(OC(C)=O)C(C)/C=C/C(C)(C)C1OC(C)=O (centres undefined), the Potency [1] was “inactive” and the Potency [3] was “inactive”.
In the case of O=C(/C=C/c1ccccc1)OC[C@H]1O[C@@H](OC(=O)c2cc(O)c(O)c(O)c2)[C@H](O)[C@@H](O)[C@@H]1O, the Potency [1] was “inactive”, the Potency [2] was 3.98 µM (active) and the Potency [3] was “inactive”. The Potency [4] was 3.41 µM (active).
With COc1cc(O)cc(C)c1C(=O)O[C@H]1[C@@H](O)[C@@H](n2ccc(=O)[nH]c2=O)O[C@@H]1CO the Potency [1] was “inactive”, the Potency [2] was “inactive” and the Potency [3] was “inactive”.
In the case of O=C(OCC1=C[C@@H](O)[C@@H]2C=CO[C@@H](O[C@@H]3O[C@H](CO)[C@@H](O)[C@H](O)[C@H]3O)[C@H]12)c1ccc(O)cc1, the Potency [1] was “inactive” and the Potency [3] was “inactive”.
With OC[C@@]1(O)CO[C@@H](OC[C@H]2O[C@@H](Oc3ccccc3)[C@H](O)[C@@H](O)[C@@H]2O)[C@@H]1O the Potency [1] was “inactive”, the Potency [2] was “inactive” and the Potency [3] was “inactive”.
With CC1=C2CC3C(CCC3(C)O)C(C)(O)CC2OC1=O (centres undefined) the Potency [1] was “inactive”, the Potency [2] was “inactive” and the Potency [4] was 44.1 µM (active).
